Values joined by “and” are separate entries in the source; they are usually repeats but may differ in a detail not shown here. Equal values may be shown once. Out of some 63,000 compounds screened, about 1,100 (1.7%) were called active. No stated cut-off is given here; in the data, active means cytotoxicity above about 50%; inactive means the rest. The list comes from a sample in which actives are over-represented; it also holds similar structures and randomly drawn compounds. Entries with a potency or affinity are not part of this list. The source holds several records for some structures; these can differ, active in one and inactive in another.

This test is described as follows: HPDE-C7 pancreatic duct cell viability loss – fluorescence, HTS (AID 430).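 Further: cells exposed to compound for 48 hours before viability readout; 0% = vehicle and 100% = reference cytotoxic drug.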 The note with it: HPDE-C7 pancreatic duct cells viability, at 10 µM, stronger effect = higher value.
`CCC(=Nc1ccccc1NC(C)=O)c1c(O)n(C)c(=O)n(C)c1=O`: the cytotoxicity is 41.8% (inactive). The same measure for `O=C(COc1ccccc1)N1CCN(C/C=C/c2ccccc2)CC1`: 1.6% (inactive); for `CCCCc1ccc2[nH]cc(CCN)c2c1`: 62.3% (active). As for `CCCCCn1c(N)c(C(=O)NCCN2CCOCC2)c2nc3ccccc3nc21`, the cytotoxicity is 10.6% (inactive). With `CCCCn1c(N)c(C(=O)NCCN2CCOCC2)c2nc3ccccc3nc21`, the cytotoxicity was 1.4% (inactive). The same measure for `c1ccc2c(c1)[nH]c1cnccc12`: 72.4% (active). Take `COc1ccc(C(=O)C(C)(C)NO)cc1`: the cytotoxicity was -9.5% (inactive). With `CCOC(=O)c1cc2c(cn1)[nH]c1ccccc12`, the cytotoxicity was 30.4% (inactive). With `COCCOC(=O)c1c(N)n(Cc2ccco2)c2nc3ccccc3nc12`, the cytotoxicity is 17.4% (inactive). Consider `CNCC(O)c1cccc(OC(=O)c2ccccc2C)c1` (stereo not given), for which the cytotoxicity is -3.3% (inactive). On to `O=C(c1cc(-c2cccnc2)nc2ccc(Cl)cc12)N1CCC2(CC1)OCCO2`, for which the cytotoxicity was 4.7% (inactive). For `Cc1nnc2ccc(N3CCN(C)CC3)nn12`, the cytotoxicity was -0.1% (inactive). The same measure for `C=CCn1c(O)c(C(C)=NCc2cccnc2)c(=O)[nH]c1=O`: 8.9% (inactive); for `Fc1ccc2c(c1)nnn2C1CCN(Cc2nnnn2C2CCCCC2)CC1`: -8% (inactive). For `CCCCCCn1c(=O)c(C(=O)Nc2c(C)n(C)n(-c3ccccc3)c2=O)c(O)c2ccccc21` the value was 51.8% (active); for `CC12CCCCC1N(O)CN2O` (stereo not given), -2.3% (inactive); for `CSc1ccc(CNC2CN3CCC2CC3)cc1` (stereo not given), -5.8% (inactive). Consider `CCCCCCn1c(=O)c(C(=O)Nc2ccncc2)c(O)c2ccccc21`, for which the cytotoxicity was 37.2% (inactive). On to `COc1ccc2[nH]cc(CCN(C)C)c2c1`, for which the cytotoxicity is -6% (inactive). Regarding `OCCNc1c2c(nc3ccccc13)CCCC2`, the cytotoxicity was -2.4% (inactive). `CCC(=NCc1ccc2c(c1)OCO2)c1c(O)n(C2CCCCC2)c(=O)[nH]c1=O`: the cytotoxicity is 64.4% (active).

Regarding `O=c1[nH]c(=O)n(Cc2ccccc2)c(O)c1C=NCCN1CCNCC1`, the cytotoxicity was -11.2% (inactive). The same measure for `CCOc1ccc(C2SCC(=O)Nc3c2c(=O)[nH]n3C2CCCCCC2)cc1` (stereo not given): -18.2% (inactive); for `COc1ccc2nc(NC(=O)CCc3nc(C4=CCN(C)CC4)no3)sc2c1`: -12.4% (inactive). On to `CCCCn1c(=O)c(C(=O)Nc2cnccn2)c(O)c2ccccc21`, for which the cytotoxicity is 60.1% (active). Regarding `CCCCn1c(=O)c(C(=O)Nc2ccccc2S(N)(=O)=O)c(O)c2ccccc21`, the cytotoxicity was -2.2% (inactive). With `CCCCCn1c(=O)c(C(=O)NCc2ccccn2)c(O)c2ccccc21`, the cytotoxicity was 2.6% (inactive). Consider `CCCCCn1c(=O)c(C(=O)NCc2ccncc2)c(O)c2ccccc21`, for which the cytotoxicity was 60.6% (active). In the case of `CCc1nc2ccccc2c(=O)n1-c1cccc(OC)c1`, the cytotoxicity was 18.7% (inactive).

In the case of `CCCCc1nc(N2CCNCC2)c(C#N)c2c1CSC(C)(C)C2`, the cytotoxicity was 52.3% (active). Regarding `CCOc1ccccc1C1SCC(=O)Nc2c1c(=O)[nH]n2C(CC)CC` (stereo not given), the cytotoxicity was -4% (inactive). For `CCCCCn1c(=O)c(C(=O)Nc2ccncc2)c(O)c2ccccc21` the value was 68.6% (active). Consider `COCCOC(=O)c1c(N)n(Cc2ccc(OC)cc2)c2nc3ccccc3nc12`, for which the cytotoxicity was -32.4% (inactive). Take `CC(=NCCCN1CCOCC1)c1c(O)[nH]c(=O)[nH]c1=O`: the cytotoxicity was 3.3% (inactive). On to `Cc1nc2ccc(Cl)cn2c1P(=S)(N1CCOCC1)N1CCOCC1`, for which the cytotoxicity was -4.2% (inactive). On to `COc1ccc(Cn2c(N)c(C(=O)NCc3ccco3)c3nc4ccccc4nc32)cc1`, for which the cytotoxicity was 69.5% (active). Take `CCCCN1C(=O)NC(=O)C2(Cc3c(nc4c(C)cccn4c3=O)N3CCc4ccccc4C32)C1=O` (stereo not given): the cytotoxicity is 13.9% (inactive).

Regarding `CCC(=NCc1cccnc1)c1c(O)n(C2CCCCC2)c(=O)[nH]c1=O`, the cytotoxicity was -32.8% (inactive). As for `O=c1[nH]c(=O)n(CCC2=CCCCC2)c(O)c1C=NCCCn1ccnc1`, the cytotoxicity is -30.8% (inactive). For `COc1ccc(C2NCc3ccc4c(c3-n3cccc32)OCO4)cc1O` (stereo not given) the value was 63.9% (active); for `CC(=O)C1=C(C)OC(N)=C(C(=O)OC(C)C)C12C(=O)Nc1ccccc12` (stereo not given), -8.9% (inactive); for `Nc1c(C(=O)NCCN2CCOCC2)c2nc3ccccc3nc2n1Cc1ccco1`, 5.7% (inactive). As to `Cc1cccc(OC(=O)N2CCOCC2)c1`, the cytotoxicity was -0.2% (inactive).

Take `O=C(Cc1ccccc1)OCCN1CCCCC1`: the cytotoxicity was 0.7% (inactive). On to `O=c1c2ccccc2nc(-c2cccs2)n1-c1cnccn1`, for which the cytotoxicity is 2.1% (inactive). `NC(=O)C1(N2CCCCC2)CCN(Cc2ccccc2)CC1`: the cytotoxicity is -8.8% (inactive).

Take `COc1ccc(CCNC(=O)c2c(N)n(CCN3CCOCC3)c3nc4ccccc4nc23)cc1`: the cytotoxicity is 62.9% (active).

`CCc1nc(N2CCNCC2)c(C#N)c2c1CSC(C)(C)C2`: the cytotoxicity is 37.6% (inactive).

For `CC1(C)C(C(=O)NCc2ccco2)C1(C)C`, the cytotoxicity was -21.5% (inactive). In the case of `CCCCn1c(O)c(C(CC)=NCc2ccc3c(c2)OCO3)c(=O)[nH]c1=O`, the cytotoxicity is 10% (inactive). For `Cc1cccc(N2CCc3c2nc2ccccc2c3N)c1`, the cytotoxicity is 24.2% (inactive) and 50.1% (active). For `Cc1cccc(-c2nc3ccccc3c(=O)n2-n2cccc2)c1` the value was 19.1% (inactive); for `c1ccc2c3c([nH]c2c1)CNCC3`, -4.7% (inactive); for `O=C(O)C(O)(c1ccccc1)C1CCCC1` (stereo not given), 13.6% (inactive). Take `O=C(Cn1ncc2ccccc21)N1CCC2(CC1)OCCO2`: the cytotoxicity is -19.4% (inactive). For `C=Cn1ccnc1P(=S)(c1ccn(C)c1)c1nccn1C=C`, the cytotoxicity was 7.8% (inactive). Turning to `CCCCNC(=O)c1c(N)n(CCCOC)c2nc3ccccc3nc12`, the cytotoxicity was 24.4% (inactive). On to `COc1ccc2c(c1)CC1(CN2C)C(=O)NC(=O)N(c2ccc(C)cc2)C1=O` (stereo not given), for which the cytotoxicity is 5.9% (inactive). As for `COC(=O)c1cc2c(s1)=NC=NP=2(N1CCOCC1)N1CCOCC1`, the cytotoxicity is -14.1% (inactive).

Take `Cc1cc(NC(=O)COC(=O)c2c(C)nn(Cc3ccccc3Cl)c2Cl)no1`: the cytotoxicity is 3.7% (inactive). Regarding `COc1ccc(C2SCC(=O)Nc3c2c(=O)[nH]n3C2CCCCC2)cc1` (stereo not given), the cytotoxicity was -0.7% (inactive). For the compound `O=c1c(C=NCCN2CCNCC2)c(O)n(C2CCCCC2)c(=O)n1C1CCCCC1`, the cytotoxicity was 62.8% (active). As for `O=c1[nH]c(=O)n(C2CCCCCC2)c(O)c1C=NCCCN1CCOCC1`, the cytotoxicity was 2.2% (inactive). For `CCCCCCn1c(O)c(C=Nc2c(C)n(C)n(-c3ccccc3)c2=O)c(=O)[nH]c1=O`, the cytotoxicity is 5.3% (inactive). As to `O=C(C(Cc1ccccc1)NS(=O)(=O)c1cccc2nsnc12)N1CCC2(CC1)OCCO2` (stereo not given), the cytotoxicity is -4.1% (inactive). As to `COc1ccc(C2SCC(=O)Nc3c2c(=O)[nH]n3C2CCCCCC2)cc1` (stereo not given), the cytotoxicity is 90.9% (active). The same measure for `COc1ccc(CC2c3cc(OC)c(OC)cc3CCN2C)cc1OC` (stereo not given): 3.5% (inactive). The same measure for `COc1cc(OC)c(OC)cc1CNC(C)C(O)c1ccccc1` (stereo not given): 2.2% (inactive). In the case of `O=c1cccc2n1CC1CC2CN(Cc2ccc3c(c2)OCO3)C1` (stereo not given), the cytotoxicity is -17.1% (inactive). For the compound `O=C1CN=C(c2ccccc2)c2oc3ccc(Br)cc3c2N1`, the cytotoxicity is -10.4% (inactive). Regarding `CC(=NCc1cccnc1)c1c(O)n(Cc2ccccc2)c(=O)[nH]c1=O`, the cytotoxicity is -13.3% (inactive).

With `Cc1nc2ccccc2c(=O)n1-c1cccc(O)c1`, the cytotoxicity was 3.6% (inactive). Regarding `CN(C)CP(=O)(Nc1ccccc1)N(C)C` (stereo not given), the cytotoxicity was -14.4% (inactive).

For `CCCCc1nc2ccccc2c(=O)n1-c1ccc(O)cc1`, the cytotoxicity is -5.1% (inactive).

With `C=CCN1C(=O)C2(C(C(=O)OCC)=C(N)Oc3ccccc32)c2c1c1ccccc1oc2=O` (stereo not given), the cytotoxicity is 5.2% (inactive).

For `CNCC(O)c1ccc(O)cc1` (stereo not given), the cytotoxicity is 50.6% (active). As for `COc1ccc(Cn2c(N)c(C(=O)NCc3ccco3)c3nc4ccccc4nc32)cc1OC`, the cytotoxicity is 2.8% (inactive). Consider `CCCCOc1ccc(CN2CCN(CCO)CC2)cc1`, for which the cytotoxicity is 23.7% (inactive). Turning to `C=CCN1C(=O)CSc2ccc(C(=O)N3CCC4(CC3)OCCO4)cc21`, the cytotoxicity is -17.9% (inactive). Regarding `CCn1nc(-c2cccs2)nc2c(=O)n(C)c(=O)nc1-2`, the cytotoxicity was 114% (active). For `O=C(Nc1ccncc1)c1c(O)c2ccccc2n(Cc2ccccc2)c1=O` the value was -2.4% (inactive); for `CCCCn1c(=O)c(C(=O)Nc2nc3ccccc3[nH]2)c(O)c2ccccc21`, 15.2% (inactive); for `COc1ccc(C2NCc3ccc4c(c3-n3cccc32)OCO4)cc1OC` (stereo not given), -0.1% (inactive). The same measure for `O=C1NC(=O)C2(Cc3c(nc4ccccn4c3=O)N3CCCCCC32)C(=O)N1Cc1ccccc1` (stereo not given): 48.1% (inactive). Regarding `O=c1[nH]c(=O)n(CCc2ccc(F)cc2)c(O)c1C=NCCCn1ccnc1`, the cytotoxicity was -19.6% (inactive).

Consider `COc1cc(OC)cc(-n2nc(C(=O)N3CCC4(CC3)OCCO4)c3ccccc3c2=O)c1`, for which the cytotoxicity is -1.5% (inactive).

With `Nc1c(C(=O)NCc2ccco2)c2nc3ccccc3nc2n1Cc1ccc(F)cc1`, the cytotoxicity was 80.9% (active). On to `O=C(c1ccc(CS(=O)(=O)c2ccccc2)o1)N1CCC2(CC1)OCCO2`, for which the cytotoxicity is -2.7% (inactive).

With `C[C@@]1(CO)[C@H](O)CC[C@@]2(C)[C@H]1CC[C@H]1C[C@@H]3C[C@@]12CC[C@]3(O)CO`, the cytotoxicity was 82.5% (active). Turning to `c1cc2n(c1)-c1c(ccc3c1OCO3)CNC2c1ccc2c(c1)OCO2` (stereo not given), the cytotoxicity is 29.3% (inactive). For the compound `CCCCCCn1c(N)c(C(=O)NCCN2CCOCC2)c2nc3ccccc3nc21`, the cytotoxicity is 72.1% (active). The same measure for `CC(C)=CCC12CN3CCN(CC(C3)C1=O)C2`: -7.6% (inactive); for `Cn1c(O)c(/C=N/c2ccccn2)c(=O)n(C)c1=O`: -18.2% (inactive); for `O=C(CN1C(=O)CN=C(c2ccccc2Cl)c2cc(Cl)ccc21)NCc1ccco1`: 2.5% (inactive). For `O=C(Nc1cccnc1)c1c(O)c2c(n(Cc3ccccc3)c1=O)CCCC2` the value was 1% (inactive).

Consider `Cn1c2ccccc2c2c(C(=O)N3CCC4(CC3)OCCO4)cn(C3CCCCC3)c(=O)c21`, for which the cytotoxicity is -1.3% (inactive). Turning to `CCn1nc(-c2ccccc2)nc2c(=O)n(C)c(=O)nc1-2`, the cytotoxicity is 119% (active). As to `CC(CCc1ccccc1)NC(C)C(O)c1ccc(O)cc1` (stereo not given), the cytotoxicity is 8.9% (inactive). For `N#Cc1ccc(N2CCNCC2)c(F)c1`, the cytotoxicity was 8.7% (inactive).

For `NCCc1c[nH]c2ccc(F)cc12`, the cytotoxicity is -7.7% (inactive). On to `Cc1ccc(-c2nc(CS(=O)CC(=O)N3CCC4(CC3)OCCO4)c(C)o2)cc1` (stereo not given), for which the cytotoxicity was 1.6% (inactive).

On to `Cc1nc2c(c(C)nn2-c2ccccc2)c(C)c1CCC(=O)N1CCC2(CC1)OCCO2`, for which the cytotoxicity is -12.1% (inactive). With `NCCCP(=O)(O)CCc1ccccc1`, the cytotoxicity is -5.8% (inactive). As to `COc1cccc(OC)c1C1=NCC(=O)Nc2c1oc1ccc(Br)cc21`, the cytotoxicity was 72.5% (active). Take `CCOC(=O)c1c(N)n(CCN2CCCCC2)c2nc3ccccc3nc12`: the cytotoxicity is 9.2% (inactive).

For the origin of these results see PubChem BioAssay AID430 (Sanford-Burnham Center for Chemical Genomics, 2006).
